Results reported in PubChem BioAssay (NCI).
Compounds without any hit were thinned out: in the full panel of roughly 79,000, 15% have a hit. Calls of active or inactive are those of the source. Cut-off read from the data, not from the text of the source: active = growth inhibition above about 70%; inactive = the rest.

Legend:
[1] = NCI Yeast Anticancer Drug Screen. Data for the rad50 strain (AID 155);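 note: 0% = growth of vehicle-only cultures of the same strain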; conditions: S. cerevisiae rad50 strain growth inhibition, stronger effect = higher value
How it was run: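 Vehicle-treated cultures provide the reference for the growth inhibition reported for compound-exposed, repair-deficient yeast.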

[2] = NCI Yeast Anticancer Drug Screen. Data for the mec2-1 strain (AID 157); conditions: S. cerevisiae mec2-1 strain, stronger effect = higher value
How it was run: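 Strain: mec2-1 (DNA repair/cell cycle alteration). Compound exposure, then growth measured; inhibition expressed relative to vehicle.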

[3] = NCI Yeast Anticancer Drug Screen. Data for the sgs1 mgt1 strain (AID 161);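 note: 0% = growth of cultures given vehicle only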; conditions: S. cerevisiae sgs1 mgt1 strain, stronger effect = higher value
How it was run: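 Read-out: growth inhibition vs vehicle controls. Cells: mutant yeast strain deficient in DNA damage repair.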

[4] = NCI Yeast Anticancer Drug Screen. Data for the cln2 rad14 strain (AID 165);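 note: 0% = growth equal to vehicle treated cultures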; conditions: S. cerevisiae cln2 rad14 strain, stronger effect = higher value
How it was run: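 Compounds are applied to the cln2 rad14 yeast strain, and growth is then compared with that of vehicle-treated cultures to give inhibition.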

[5] = NCI Yeast Anticancer Drug Screen. Data for the bub3 strain (AID 167); conditions: S. cerevisiae bub3 mutant strain, stronger effect = higher value
How it was run: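 Mutant yeast screening strain plus compound; vehicle-treated cultures serve as the 0% inhibition reference.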

[6] = NCI Yeast Anticancer Drug Screen. Data for the mlh1 rad18 strain (AID 175); conditions: S. cerevisiae mlh1 rad18 strain growth inhibition, stronger effect = higher value
How it was run: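 Read-out is yeast growth inhibition, calculated against vehicle-only controls. The compound was applied to a strain engineered with DNA damage repair alterations.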

[7] = at 5.0 µM (retest, dose inferred, filed as 0.5)
[8] = at 50.0 µM (retest, dose inferred, filed as 5.0)

Measured: growth inhibition

O=C(Nc1ccc2c(c1)Cc1cc([N+](=O)[O-])c(F)cc1-2)C(F)(F)F
inactive: [1]; [7] 13% | [1]; [8] 4% | [1]; at 50.0 µM 5.25% | [2]; [7] 1% | [2]; [8] 2% | [2]; at 50.0 µM 49.2% | [3]; [7] 3% | [3]; [8] -20% | [3]; at 50.0 µM 6.55% | [4]; [7] 0% | [4]; [8] 7% | [4]; at 50.0 µM -2.1% | [5]; [7] -3% | [5]; [8] 0% | [5]; at 50.0 µM -4.35% | [6]; [7] 3% | [6]; [8] 3% | [6]; at 50.0 µM 28.5%

Brc1ccc(N=NN2CCCC2)cc1
inactive: [1]; [7] 14% | [1]; [8] 12% | [2]; [7] 0% | [2]; [8] 8% | [2]; at 50.0 µM 59.6% | [3]; [7] 33% | [3]; [8] 33% | [4]; [7] 36% | [4]; [8] 36% | [4]; at 50.0 µM 68% | [5]; [7] 30% | [5]; [8] 37% | [6]; [7] 7% | [6]; [8] 5%
active: [1]; at 50.0 µM 74% | [3]; at 50.0 µM 86.4% | [5]; at 50.0 µM 85.6% | [6]; at 50.0 µM 86.1%

C(=C\[n+]1ccc2ccccc2c1)/c1ccccc1
active: [1]; at 50.0 µM 80% | [6]; at 50.0 µM 74.9%
inactive: [1]; [7] -3% | [1]; [8] 35% | [2]; [7] -2% | [2]; [8] 12% | [2]; at 50.0 µM 26.9% | [3]; [7] -4% | [3]; [8] 38% | [3]; at 50.0 µM 68.7% | [4]; [7] -3% | [4]; [8] -3% | [4]; at 50.0 µM 42.5% | [5]; [7] -5% | [5]; [8] 27% | [5]; at 50.0 µM 8% | [6]; [7] 10% | [6]; [8] 10%

CCn1nc(-c2ccccc2)c2c1N(C)c1ccccc1-n1c(-c3ccccc3)nnc1-2
inactive: [1]; [7] -1% | [1]; [8] 49% | [2]; [7] -16% | [3]; [7] 3% | [3]; [8] 45% | [4]; [7] 14% | [5]; [7] -11% | [6]; [7] 7%
active: [1]; at 50.0 µM 98.7% | [2]; [8] 99% | [2]; at 50.0 µM 99% | [3]; at 50.0 µM 99.2% | [4]; [8] 98% | [4]; at 50.0 µM 99% | [5]; [8] 99% | [5]; at 50.0 µM 99.2% | [6]; [8] 98% | [6]; at 50.0 µM 99.2%

O=C(CC(=O)c1cccnc1)c1cccnc1
active: [1]; [8] 98% | [1]; at 50.0 µM 98.8% | [2]; [8] 98% | [2]; at 50.0 µM 98% | [3]; [8] 98% | [3]; at 50.0 µM 98.5% | [4]; [8] 98% | [4]; at 50.0 µM 76.7% | [5]; [8] 98% | [5]; at 50.0 µM 97.7% | [6]; [8] 98% | [6]; at 50.0 µM 99%
inactive: [1]; [7] 6% | [2]; [7] 9% | [3]; [7] 7% | [4]; [7] 5% | [5]; [7] 8% | [6]; [7] 7%

O=C(C[P+](c1ccccc1)(c1ccccc1)c1ccccc1)c1ccc(Br)cc1
inactive: [1]; [7] 67% | [2]; [7] 53% | [4]; [7] 22% | [5]; [7] 62% | [6]; [7] 69%
active: [1]; [8] 96% | [1]; at 50.0 µM 98.8% | [2]; [8] 98% | [2]; at 50.0 µM 97.4% | [3]; [7] 82% | [3]; [8] 99% | [3]; at 50.0 µM 96.8% | [4]; [8] 96% | [4]; at 50.0 µM 95.9% | [5]; [8] 97% | [5]; at 50.0 µM 97.7% | [6]; [8] 97% | [6]; at 50.0 µM 96%

Cc1cc(NCCCCCCCCNc2cc(C)nc3cc(N(C)C)ccc23)c2ccc(N(C)C)cc2n1
inactive: [1]; [7] 18% | [2]; [7] 18% | [3]; [7] 53% | [3]; at 50.0 µM 26.5% | [4]; [7] 24% | [4]; at 50.0 µM 18.4% | [5]; [7] 57% | [5]; at 50.0 µM 32.1% | [6]; [7] 17% | [6]; at 50.0 µM -17.5%
active: [1]; [8] 95% | [1]; at 50.0 µM 84.9% | [2]; [8] 97% | [2]; at 50.0 µM 90.5% | [3]; [8] 97% | [4]; [8] 97% | [5]; [8] 97% | [6]; [8] 96%

C=CC1(c2ccc(-c3ccccc3)cc2)OCCO1
inactive: [1]; [7] 1% | [1]; [8] 14% | [1]; at 50.0 µM 51.3% | [2]; [7] 2% | [2]; [8] 6% | [2]; at 50.0 µM 41.5% | [3]; [7] -4% | [3]; [8] -10% | [4]; [7] 19% | [4]; [8] 8% | [4]; at 50.0 µM 7.15% | [5]; [7] -22% | [5]; [8] -6% | [5]; at 50.0 µM 64.1% | [6]; [7] -17% | [6]; [8] 0% | [6]; at 50.0 µM 49.5%
active: [3]; at 50.0 µM 74.4%

COc1ccc(C2CN(C(=O)c3ccccc3)N=C(c3ccccc3)O2)cc1 (configuration not stated)
active: [1]; at 50.0 µM 93.7% | [2]; at 50.0 µM 93.2% | [3]; at 50.0 µM 93.7% | [4]; at 50.0 µM 90.2% | [5]; at 50.0 µM 90% | [6]; at 50.0 µM 95%
inactive: [1]; [7] -1% | [1]; [8] -16% | [2]; [7] -8% | [2]; [8] 1% | [3]; [7] 1% | [3]; [8] -46% | [4]; [7] -5% | [4]; [8] -8% | [5]; [7] -4% | [5]; [8] -67% | [6]; [7] -6% | [6]; [8] -6%
